# Measured values: PubChem BioAssay AID1159580 (chemical genetic matrix, 2015)
# The campaign covered roughly 5,500 compounds. About 2,000 (36%) were called active. Another 18% or so got no clear call; they are omitted. The list shows a part of the results. Values without a mark were called inactive. No stated cut-off is given here; in the data, active means normalized growth mostly below about 0.91 (no sharp cut-off); inconclusive means no clear call, values can overlap the other calls; inactive means mostly above about 0.92.
# Assay: chemical genetic growth profiling, strain panel (AID 1159580);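 further: tested at 20 µM; growth read once vehicle control cultures reached saturation at 30 °C; 1 = growth at the plate median or of vehicle wells; lower values mean less growth of the strain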
# Conditions: S. cerevisiae deletion strains, growth OD
smiles,measurement,setting,value
CCOC(=O)c1oc2c(OC)c(O)cc(O)c2c(=O)c1-c1cc(OC)c(OC)c(OC)c1,normalized growth,"locus YAL021C, strain ccr4, active compounds read low",0.985
same,normalized growth,"locus YAL026C, strain drs2, active compounds read low",0.974
same,normalized growth,"locus YAL030W, strain snc1, active compounds read low",0.968
same,normalized growth,"locus YBL061C, strain skt5, active compounds read low",0.976
same,normalized growth,"locus YBR009C, strain hhf1, active compounds read low",0.972
same,normalized growth,"locus YBR023C, strain chs3, active compounds read low",0.972
same,normalized growth,"locus YBR171W, strain sec66, active compounds read low",0.956
same,normalized growth,"locus YBR231C, strain swc5, active compounds read low",0.974
same,normalized growth,"locus YBR279W, strain paf1, active compounds read low",0.987
same,normalized growth,"locus YCL011C, strain gbp2, active compounds read low",0.976
same,normalized growth,"locus YCL016C, strain dcc1, active compounds read low",0.977
same,normalized growth,"locus YCL061C, strain MRC1, active compounds read low",0.966
same,normalized growth,"locus YCL069W, strain vba3, active compounds read low",0.989
same,normalized growth,"locus YCR088W, strain abp1, active compounds read low",0.972
same,normalized growth,"locus YDL005C, strain med2, active compounds read low",0.993
same,normalized growth,"locus YDL040C, strain nat1, active compounds read low",0.983
same,normalized growth,"locus YDR001C, strain nth1, active compounds read low",0.982
same,normalized growth,"locus YDR069C, strain doa4, active compounds read low",0.991
same,normalized growth,"locus YDR137W, strain rgp1, active compounds read low",0.799 (active)
same,normalized growth,"locus YDR159W, strain sac3, active compounds read low",0.973
same,normalized growth,"locus YDR195W, strain ref2",1.05
same,normalized growth,"locus YDR297W, strain sur2, active compounds read low",0.979
same,normalized growth,"locus YDR334W, strain swr1, active compounds read low",0.98
same,normalized growth,"locus YDR335W, strain msn5, active compounds read low",0.971
same,normalized growth,"locus YDR392W, strain spt3, active compounds read low",0.878
same,normalized growth,"locus YEL003W, strain gim4, active compounds read low",0.978
same,normalized growth,"locus YEL037C, strain rad23, active compounds read low",0.98
same,normalized growth,"locus YEL061C, strain CIN8 (second series), active compounds read low",0.978
same,normalized growth,"locus YER015W, strain faa2, active compounds read low",0.986
same,normalized growth,"locus YER016W, strain bim1, active compounds read low",0.969
same,normalized growth,"locus YER111C, strain swi4, active compounds read low",0.989
same,normalized growth,"locus YER155C, strain BEM2 (second series), active compounds read low",0.947
same,normalized growth,"locus YFR010W, strain ubp6, active compounds read low",0.986
same,normalized growth,"locus YGL167C, strain pmr1, active compounds read low",0.957
same,normalized growth,"locus YGL173C, strain kem1, active compounds read low",0.965
same,normalized growth,"locus YGL227W, strain vid30, active compounds read low",0.959
same,normalized growth,"locus YGL240W, strain doc1, active compounds read low",0.948
same,normalized growth,"locus YGL253W, strain hxk2, active compounds read low",0.974
same,normalized growth,"locus YHR013C, strain ard1, active compounds read low",1.01
same,normalized growth,"locus YHR027C, strain rpn1, active compounds read low",0.985
same,normalized growth,"locus YHR142W, strain chs7, active compounds read low",0.955
same,normalized growth,"locus YJL092W, strain hpr5, active compounds read low",0.973
same,normalized growth,"locus YJL095W, strain BCK1 (second series), active compounds read low",0.975
same,normalized growth,"locus YJL115W, strain asf1, active compounds read low",0.986
same,normalized growth,"locus YJL129C, strain trk1, active compounds read low",0.977
same,normalized growth,"locus YJL154C, strain vps35, active compounds read low",0.984
same,normalized growth,"locus YJL164C, strain tpk1, active compounds read low",0.964
same,normalized growth,"locus YJL166W, strain qcr8, active compounds read low",0.975
same,normalized growth,"locus YJL187C, strain SWE1, active compounds read low",0.985
same,normalized growth,"locus YKL160W, strain elf1, active compounds read low",0.966
same,normalized growth,"locus YKR026C, strain gcn3, active compounds read low",0.97
same,normalized growth,"locus YKR091W, strain srl3, active compounds read low",0.973
same,normalized growth,"locus YLL001W, strain dnm1, active compounds read low",0.98
same,normalized growth,"locus YLL026W, active compounds read low",0.968
same,normalized growth,"locus YLL041C, strain sdh2, active compounds read low",0.974
same,normalized growth,"locus YLR027C, strain aat2, active compounds read low",0.972
same,normalized growth,"locus YLR221C, strain rsa3, active compounds read low",0.972
same,normalized growth,"locus YLR258W, strain gsy2, active compounds read low",0.969
same,normalized growth,"locus YLR262C, strain YPT6 (second series), active compounds read low",0.82 (active)
same,normalized growth,"locus YLR320W, strain mms22, active compounds read low",0.901
same,normalized growth,"locus YLR342W, strain FKS1, active compounds read low",0.971
same,normalized growth,"locus YLR357W, strain rsc2, active compounds read low",1
same,normalized growth,"locus YLR370C, strain arc18, active compounds read low",0.972
same,normalized growth,"locus YLR384C, strain iki3, active compounds read low",0.982
same,normalized growth,"locus YML120C, strain ndi1, active compounds read low",0.973
same,normalized growth,"locus YMR058W, strain fet3, active compounds read low",0.976
same,normalized growth,"locus YMR125W, strain sto1, active compounds read low",0.985
same,normalized growth,"locus YMR129W, active compounds read low",0.978
same,normalized growth,"locus YMR205C, strain PFK2, active compounds read low",0.933
same,normalized growth,"locus YMR231W, strain pep5, active compounds read low",0.997
same,normalized growth,"locus YNL071W, strain lat1, active compounds read low",0.959
same,normalized growth,"locus YNL209W, strain ssb2, active compounds read low",0.98
same,normalized growth,"locus YNL248C, strain rpa49, active compounds read low",0.958
same,normalized growth,"locus YNL322C, strain KRE1 (second series), active compounds read low",0.971
same,normalized growth,"locus YNR049C, strain mso1, active compounds read low",0.974
same,normalized growth,"locus YOR001W, strain rrp6, active compounds read low",0.969
same,normalized growth,"locus YOR070C, strain gyp1, active compounds read low",0.973
same,normalized growth,"locus YOR080W, strain dia2, active compounds read low",0.985
same,normalized growth,"locus YOR083W, strain WHI5, active compounds read low",0.965
same,normalized growth,"locus YOR106W, strain vam3, active compounds read low",0.975
same,normalized growth,"locus YOR265W, strain rbl2, active compounds read low",0.974
same,normalized growth,"locus YOR270C, strain vph1, active compounds read low",0.915
same,normalized growth,"locus YOR290C, strain snf2, active compounds read low",0.959
same,normalized growth,"locus YPL051W, strain arl3, active compounds read low",0.963
same,normalized growth,"locus YPL078C, strain atp4, active compounds read low",0.973
same,normalized growth,"locus YPL106C, strain sse1, active compounds read low",0.997
same,normalized growth,"locus YPL240C, strain hsp82, active compounds read low",0.964
